Measurements from the supplement of paper PMC11417369.
The full ranking holds about 25,000 sequences; the median of “ln(normalized median fluorescence intensity)” is about 9.3, and the highest 2% start at about 10. Shown is part of a subset that was picked to be rich in the highest values.

These sequences were tested on PF3D7_0420300 AP2 domain 1 (GST-tagged) (assay: gcPBM binding intensity (ln(normalized median fluorescence intensity)); higher = stronger DNA binding).
How it was run: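 Plasmodium falciparum DNA-binding domains carrying a GST tag were expressed in E. coli and applied for 1 h, at about 25 μg on average, to an Agilent 4 × 180k array. The array held primer-extended double-stranded 36-bp intergenic genomic probes together with negative controls, and binding took place in 1× PBS with 1% milk, 0.2 mg/ml BSA, 0.5% salmon testes DNA and 0.03% Triton X-100. An Alexa488 anti-GST antibody detected bound protein, and the array was scanned at 488 nm. Binding intensity is taken as the highest Masliner-normalised natural-log median intensity across replicate spots of either probe orientation.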

Sequence	gcPBM binding intensity (ln)
AAGAATTATATTAATAGTACATATATATTAATTTAT [XGTACX_site5713]	9.08
AGAAAGATGCAAGAAACATGCAAAAAAAAAATTTCT [TGCATGCA_site725]	9.15
TAATAAAAAATATATACACACAAATAAATAAATAAA [CACACA_site4037]	9.83
ATTATAAGAAGGGGGGGTACATAAATATAAATGTAT [XGTACX_site5624]	10.3
AATAAGAAAACAAATGCACACCATTTATATAGATTA [CACACA_site8261]	9.56
CATATATTATTATATGCACACATGAAAATATACAAA [CACACA_site2795]	9.49
AAAAATTAAAATATTATAGTTGAAACTTTTATAAAT [TGCATGCA_negctrl_site454]	8.81
AACAGACATACATACACACATACATACAGACATACA [CACACA_site1942]	9.9
CATTAAACCGTGGGAGCACACACACCCACCCACCCA [CACACA_site8000]	9.87
TGTTATATCAATAATATATAATAATACCCTTCTTTT [CACACA_negctrl_site1682]	9.06
GCATATGTTCAGCGTTGTACATAAAAAAAAACATAT [XGTACX_site5974]	9.07
CAAGCACCCAGACACACACACACACCCACACCCACA [CACACA_site369]	10.2
TATATATAGAAACACACACACACATATATATATATT [CACACA_site2539]	10.1
AAAAAATATATATTAACACACACACTAATAAAAAAA [CACACA_site8366]	10
TATATATATTTATACACACACATATATTTATATATT [CACACA_site484]	9.7
TCATTTCACGGACACACACACACAATATATTTCCTT [CACACA_site6023]	10.2
TATAATCATATTAAGGGTACATATGTGTAAATATTT [XGTACX_site6018]	9.23
CATACATATATTATTGCACACATATAAAATACCCCC [CACACA_site9292]	10.3
AAGGGAAAATAATAAAAGAAAAAGAAAAAAAAAAAA [CACACA_negctrl_site1518]	9.21
TTAATGGCAAAATAGGCACACACACCGATACATATA [CACACA_site8263]	9.91
ATGTTATAAAATATATGTACATATTTATATAAAATA [XGTACX_site5766]	9.14
TATACATACCCACCCACACACAAAAAAAAAAAAAAA [CACACA_site4632]	9.68
AAAAAAAAAAAACACACACACACACCCATACATACA [CACACA_site707]	10.2

Sequence	gcPBM binding intensity (ln)
ACACGCACATATATATAAATATATATATATATAAAT [CACACA_negctrl_site1781]	9.21
GACCCCATATACATATGTACATACATAATATATATA [XGTACX_site1817]	9.57
AATAAATATATATTCACACACAAACATATATATATA [CACACA_site4023]	9.71
AAAAAAAACATCCTCACACATATATATATATATATA [CACACA_site5166]	9.18
ATATATAACTTTTCTTAACACACAAAAAACAAAAAT [CACACA_site8748]	9.56
AAATAATTCATATGTTGTACAGTAATTAAATTTTCT [XGTACX_site6343]	9.08
GTAATAAGAATTATAGTGCAATGTAATACATTTATA	9.23
CTATAATAATAAAGTGAACACACACCGATAATATAT [CACACA_site9377]	9.78
TAAATATTATATTTATGTACATAAGTTTTTTTTAAT [XGTACX_site3559]	9.08
AAAAAAAAAAAAGAAACACACATATATATATATATA [CACACA_site140]	9.23
AACATAAAAATTGAAGCACACACACTAATGAAATAC [CACACA_site8287]	10.2
AAAAAAAAAAAAAAAACACACATACATACATACATA [CACACA_site6125]	9.61
AACACAAATAAGTATTTGGATTATATTACATTTATA [CACACA_negctrl_site465]	9.18
AAAACACAATTTATTACACACATATATTATATATTA [CACACA_site1420]	9.49
AATTAAAAAAAATACACACACACATACACATATATA [CACACA_site3298]	10.2
GGAAACAAAAAATATATACACACTAATCATAAAAAA [CACACA_site7890]	9.52
CTTTTTAATAAATATACACACACAAAAAAAAAAAAA [CACACA_site9316]	9.73
CACGCACGCAGACACACACACACACGCACATATATA [CACACA_site6303]	10.3
AATAAAAAGGAACACACACACACACCGATATATATA [CACACA_site5895]	10.2
AGCCATTAATTCTCTACACACCTTTATGTTATTTAG [CACACA_site3635]	9.71
TAAAAATAGTATACAACACACGAGGGAAAATAAAGT [CACACA_site3837]	10.2
TAAACATACCTATACACACACACACGCACACGCACA [CACACA_site6372]	10.3
TTTTTTTCACAAAATACACACAATATATTTTATATC [CACACA_site1138]	9.25

Sequence	gcPBM binding intensity (ln)
GACATAAAATTCAAAGTGCATAAATAAAATAAACCC	9.49
CACAAATATATACATACACACATATATACACATATA [CACACA_site8024]	9.86
AAATTTTTTAATTTTTCTCATTTAATTTAAAAATTA [GTGCAC_negctrl_site155]	8.88
AAATTAATTAAATATACACACATATATAAATATATA [CACACA_site391]	9.38
AATAAAGCAATAAATACACACATATATATATATATA [CACACA_site2934]	9.31
CTTTTTTTAATGATAACACACATGTTGTGCATAGAC [CACACA_site3270]	9.32
TACTTACCAAAATACACACACACACCCAATATATAA [CACACA_site1871]	10.1
TAATAATTATTGCACGCACACAAAAACCTATAGATT [CACACA_site2931]	9.45
AATGGCAAAATAGGCACACACACATATACATATATA [CACACA_site1058]	10.1
TATATTAAAAAAAAATGTACATATATATAATATATA [XGTACX_site1935]	9.19
AGAAATATATCTATTTGTCCGTATATTCATATTTAT [XGTACX_site8427]	9.4
TCCTTTTCATCTTGTAGTACGGAAATGTAGCTCCAA [XGTACX_site8563]	9.09
ATACAGAAAAAAAACACACACACATAATATACATAC [CACACA_site1933]	10.1
ATAAAAAAAGGACACACACACATATATTTATTTATA [CACACA_site7438]	10.1
TATTTACACAAAATAAAATATATTATATATATATAT [TGCATGCA_negctrl_site381]	8.93
AGTATACATATATATACACACATATATATATATATA [CACACA_site300]	9.42
GTATCAAAAGAATACACACACACATACAGATATATA [CACACA_site5975]	10.1
CATGTGTTCTATATTTATGTCTAACTTTTTAATTAA [CACACA_negctrl_site904]	9.43
TTATATTAAACAAACACACACATATATATATATATA [CACACA_site2382]	9.53
AACACCCAAAAACACACACACATACATACATACATA [CACACA_site4411]	9.98
GTCACAAAATAAATTAAACACACAACATCATATATG [CACACA_site8182]	9.65
ATTAAATACATTAACACACACACAAATAAATACATA [CACACA_site5583]	10.3
AAGTACATACATAAAACACACACATATATATATATA [CACACA_site8541]	9.59

Sequence	gcPBM binding intensity (ln)
AAAAAAAAAAAAAAAAAAAAAAATATATATATATAT [XGTACX_negctrl_site33]	9.26
TTTATTTAATTCATTGCATGTAATTTTTGTGTCCAC [TGCATGCA_site677]	9.21
ACCTATTTCAAACACACACACACACTAACAAACATA [CACACA_site8233]	10.3
TATATACACATATATACACACACATATATATATATA [CACACA_site9127]	9.79
TATAGTGATATATACACACACTTGTCTTGTAAAAAT [CACACA_site6594]	9.53
AAAAAAAAAACATACACACACACAAATATTTATATA [CACACA_site437]	10.1
TACACCCATAGACACACACACACGCATAAAAAAAAA [CACACA_site8428]	9.93
CAACAATTTCGTCATACACACATTCAGAATATAGAT [CACACA_site7166]	9.68
ATTATGCACGGACACACACACACACCCCTAAAAAAT [CACACA_site5426]	10.2
ATATTTCATCTAGCTACACACATATAATAAATTATT [CACACA_site4094]	9.53
TATACCTATAAATACACACACATATATAAATAAATA [CACACA_site6730]	10
CTAAACAAAAAATAATGTACACATACATAAAAAATA [XGTACX_site1808]	9.35
GTGCATATCTGATATACACACAATAAAATAGTATGT [CACACA_site7203]	9.33
ATAAATAATATAAATACACACTAAAAAAAATATATA [CACACA_site4456]	9.7
TTAAACTTGAAACACACACACACACCCATATAAAAA [CACACA_site758]	10.1
TAAATAAATAAAAAAACACACATATATATATATATA [CACACA_site4029]	9.51
CTTGTCATTTGGCACACACACATGTATAGGTTATTA [CACACA_site5656]	9.9
AAATAAATAAAAAACACACACAAATAAATAAATATA [CACACA_site2249]	10.1
ATAAAACAAAGACACACACACATACACAAAAAAAAA [CACACA_site7752]	10.2
ACAAAATAAAGACACACACACAAACACAAAAAAATA [CACACA_site7568]	10.2
